According to PubChem BioAssay AID430 (Sanford-Burnham Center for Chemical Genomics, 2006):
Hit rate of the full screen: of about 63,000 compounds, about 1,100 (1.7%) were called active. Cut-off read from the data, not from the text of the source: active = cytotoxicity above about 50%; inactive = the rest. What follows is part of a selection rich in actives, with near analogues and random picks from the rest. Results with a measured potency or affinity are listed apart.

experiment: HPDE-C7 pancreatic duct cell viability loss – fluorescence, HTS (AID 430); conditions: HPDE-C7 pancreatic duct cells viability, at 10 µM, stronger effect = higher value;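 note: cells exposed to compound for 48 hours before viability readout; 0% = vehicle and 100% = reference cytotoxic drug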

Row | SMILES | cytotoxicity
1 | CCOC(=O)c1c(CNCCN(CC)CC)n(C)c2cc(Br)c(OC)cc12 | 57.3% (active)
2 | COc1nc(Oc2ccc(C(=O)OCC(N)=O)cc2)nc(N(C)C)n1 | 3.8% (inactive)
3 | Cc1c(-c2ccccc2)nc(N)c(C#N)c1-c1ccco1 | -4.2% (inactive)
4 | COc1cccc(CN(C)C(=O)c2ccc(S(=O)(=O)N3CCCC3)cc2)c1OC | -5.4% (inactive)
5 | O=S(=O)(c1ccccc1)c1nc(-c2ccccc2)oc1NCc1cccnc1 | -3.2% (inactive)
6 | COc1cccc(N2CCN(c3ncnc4c3[nH]c3ccc(F)cc34)CC2C)c1 (centres undefined) | 114% (active)
7 | CCCCS(=O)(=O)C(=C1Nc2ccccc2N1)S(=O)(=O)CCCC | -0.6% (inactive)
8 | Cc1ccc2nc3sc(C(=O)N4CCOCC4)c(N)c3cc2c1 | 2.9% (inactive)
9 | O=C1CC(N2CCN(C3CC(=O)N(CCc4ccccc4)C3=O)CC2)C(=O)N1CCc1ccccc1 (centres undefined) | -9.9% (inactive)
10 | Cc1ccc2cc(CN(Cc3ccc(F)cc3)Cc3nnnn3C3CCCC3)c(=O)[nH]c2c1 | 23.4% (inactive)
11 | N=c1c(C(=O)NCc2ccccc2)cc2c(=O)n3ccccc3nc2n1Cc1ccco1 | 1.8% (inactive)
12 | COc1ccc(N2CCN(C(=O)c3ccc(CS(=O)(=O)c4ccc(OC)cc4)o3)CC2)cc1 | -11.6% (inactive)
13 | Cc1ccc(NS(=O)(=O)c2cccc(C(=O)Nc3cc(C)on3)c2)cc1 | -4.8% (inactive)
14 | Nn1c(Cc2ccccc2F)nnc1SCC(=O)N1CC(=O)Nc2ccccc21 | -3.4% (inactive)
15 | O=S(=O)(c1ccc2ccccc2c1)N1CCCCC1 | -5.5% (inactive)
16 | Oc1ccc2ccccc2c1/C=N/n1cnnc1 | 10.5% (inactive)
17 | CCOC(=O)N1CCN(c2c(NCc3cccs3)c(=O)c2=O)CC1 | 46.8% (inactive)
18 | CC(C)c1cc(C(=O)Nc2sc3c(c2C#N)CCC3)no1 | 17.6% (inactive)
19 | Cn1cccc1Cc1nnc(SCC(=O)Nc2ccccc2)n1-c1ccc(F)cc1 | 0% (inactive)
20 | COC(=O)CCC(=O)Oc1ccc(OC(=O)CCC(=O)OC)cc1 | 31.7% (inactive)
21 | CCN1CCN(c2nc(-c3cccnc3)nc3ccccc23)CC1 | -27.8% (inactive)
22 | CC(NC(=O)Cc1ccsc1)c1ccc(S(N)(=O)=O)cc1 (centres undefined) | 5.5% (inactive)

Row | SMILES | cytotoxicity
23 | COc1cccc2c1nc(C)c1cc(C)oc12 | -6.1% (inactive)
24 | Cc1cc(C(C)(C)C)oc1C(=O)N1CCN(C(=O)c2oc(C(C)(C)C)cc2C)CC1 | 4% (inactive)
25 | O=C(NCCCO)c1nc2ccccc2s1 | 5.3% (inactive)
26 | CC(O)C(=O)NCCOCCOCCNC(=O)C(C)O (centres undefined) | -5.5% (inactive)
27 | CCOC(=O)C1=C(C)OC(N)=C(C#N)C1c1ccc(OC)c(C)c1OC (centres undefined) | -1.3% (inactive)
28 | CC(=O)C(C)Oc1ccc2c3c(c(=O)oc2c1)CCCCC3 (centres undefined) | -15.5% (inactive)
29 | Cc1cc(C(=O)N2CC(C)CC(C)C2)n(-c2ccccc2)n1 (centres undefined) | -6.9% (inactive)
30 | CCOC(=O)c1[nH]c(C)c(C(=O)N2CCN(C(=O)c3ccco3)CC2)c1C | -21.3% (inactive)
31 | CCOC(=O)COc1cccc2c(=O)n(CC(=O)N3CCN(C(=O)OCC)CC3)ccc12 | -9.2% (inactive)
32 | CC(=O)Nc1ccc(S(=O)(=O)N2CCSC2c2ccccc2Cl)cc1 (centres undefined) | 3.4% (inactive)
33 | CCOC(=O)c1c(CN2CCCCC2C)oc2ccc(OC)cc12 (centres undefined) | 3.6% (inactive)
34 | N#Cc1cc(Oc2cccc3cccnc23)c(-n2nnc3ccccc32)cc1C#N | 63.7% (active)
35 | CCCCCCCC(=O)OCC(=O)[C@@]1(O)CC[C@H]2[C@@H]3CCC4=CC(=O)CC[C@]4(C)[C@H]3[C@@H](O)C[C@@]21C | -1.9% (inactive)
36 | CCOc1ccc(-c2[nH]ncc2-c2ccc(OC)c(OC)c2)c(O)c1 | 53.7% (active)
37 | O=C(NC1CCCCC1)C(c1ccccc1F)N(Cc1ccco1)C(=O)Cn1nnc2ccccc21 (centres undefined) | 63.4% (active)
38 | COc1ccc(C)cc1S(=O)(=O)NC1CCCC1 | 8.4% (inactive)
39 | CN1CCN(C(=O)c2ccc3ccccc3c2)CC1 | -15.3% (inactive)
40 | O=C(O)C1C(c2ccccc2)C(C(=O)OCCCO)C1c1ccccc1 (centres undefined) | 4.7% (inactive)
41 | FC(F)(F)c1cc(-c2ccco2)nc(NCc2ccco2)n1 | 0.5% (inactive)
42 | C/C=C(\CS(=O)(=O)c1ccccc1)S(=O)(=O)c1ccccc1 | 35.4% (inactive)
43 | O=C(C1COc2ccccc2O1)N1CCN(c2ccc(F)cc2)CC1 (centres undefined) | -9% (inactive)
44 | O=C(O)CCN1C(=O)C(=C2CCCCCC2)SC1=S | -8.4% (inactive)

Row | SMILES | cytotoxicity
45 | CCCCN(C)CCCNC(=O)c1ccc2c(c1)NC(=O)C(N1CCOCC1)S2 (centres undefined) | 2.3% (inactive)
46 | COc1ccccc1N1CCN(C(=O)c2cc3n(n2)C(C(F)(F)F)CC(c2ccco2)N3)CC1 (centres undefined) | -21.5% (inactive)
47 | Cn1c(=Nc2ccc(N3CCOCC3)cc2)ccc2ccccc21 | 0.9% (inactive)
48 | CC1(C)N=C(C(=O)c2ccccc2)N(O)C1(C)O (centres undefined) | -11.9% (inactive)
49 | Cc1nc(NCCNC(=O)c2ccco2)c2c(C)c(C)sc2n1 | -13.6% (inactive)
50 | CN1CCN(C2=C(Cl)C(=O)N(C3CCCCC3)C2=O)CC1 | -8% (inactive)
51 | Cc1ccc(C(N)=O)cc1S(=O)(=O)Nc1cccc(C)c1C | 18.4% (inactive)
52 | Oc1ccc2cccnc2c1 | -7.4% (inactive)
53 | CCOc1ccc(Cn2nnc(C(=O)NCc3ccc(OC)cc3)c2N)cc1 | -14.5% (inactive)
54 | COc1cccc(C2=NOC(C(=O)NCc3ccccc3)C2)c1 (centres undefined) | 61.7% (active)
55 | CCCOC(=O)Nc1nc2ccccc2o1 | -8.2% (inactive)
56 | CCOC(=O)N1CCC2(CC1)C(C(=O)C13CC4CC(CC(C4)C1)C3)C2(C#N)C#N (centres undefined) | -15.7% (inactive)
57 | Cc1ccccc1-n1c(C)nc2ccccc21 | -11.6% (inactive)
58 | CCOc1ccccc1N1CC(O)=C(c2nc3ccccc3s2)C1=N | 65.2% (active)
59 | CCc1cccc(NC(=O)C2CCCN(S(=O)(=O)c3c(C)[nH]c(=O)[nH]c3=O)C2)c1 (centres undefined) | -1.3% (inactive)
60 | COC(=O)CCSCC(=O)Nc1cc(C)on1 | -18% (inactive)
61 | N#Cc1c(N2CCCC2)nc(N)c2c(N)nc(N3CCCC3)cc12 | 1.9% (inactive)
62 | O=C(NC1CCCC1)c1sc(=S)n2c1[nH]c(=O)c1ccccc12 | 79.4% (active)
63 | COc1cc(-c2cc(OC)c3c(C)oc(C)c3c(=O)c2)ccc1O | 38% (inactive)
64 | COC(=O)C1=CNC=C(C(=O)OC)C1c1ccc(C(=O)OC)cc1 | 5.1% (inactive)
